Screens: PubChem, several laboratories
The list is not random: actives were taken first. Their share in the collection is about 3%.
Rv3671c protease = Rv3671c (M. tuberculosis) protease inhibition; 0.048% of 320,000 active; P9WHR9; inhibition, % at 5.96 µM; in the data active = inhibition above about 38%;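 note: extracellular domain of Rv3671c used as enzyme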
FBA Mtb inh = inhibitors of M. tuberculosis fructose-bisphosphate aldolase; P9WQA3; purified M. tuberculosis FBA, fluorescence read-out; inhibition, % at 1 µM; 2.3% of 360,000 active; in the data active = inhibition above about 27%
Target sequence (P9WQA3 whole entry, looked up): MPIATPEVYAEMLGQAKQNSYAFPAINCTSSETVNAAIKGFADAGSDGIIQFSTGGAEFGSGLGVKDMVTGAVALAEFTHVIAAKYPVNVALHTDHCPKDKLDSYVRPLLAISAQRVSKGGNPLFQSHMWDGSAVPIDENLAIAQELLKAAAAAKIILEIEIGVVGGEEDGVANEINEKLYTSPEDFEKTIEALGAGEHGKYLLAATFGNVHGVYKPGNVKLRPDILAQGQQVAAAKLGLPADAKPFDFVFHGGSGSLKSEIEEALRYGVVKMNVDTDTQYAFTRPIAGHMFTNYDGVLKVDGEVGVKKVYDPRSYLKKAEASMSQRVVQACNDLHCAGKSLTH
FadD28 binding = M. tuberculosis FadD28 bisubstrate binding inhibition; FadD28 bisubstrate probe binding, fluorescence polarization; inhibition, % at 12.5 µM; 0.22% of 360,000 active; in the data active = inhibition above about 8.5%, passing the limit was not always enough
BioA inh = blocks M. tuberculosis BioA enzyme activity; purified M. tuberculosis BioA enzyme, plate reader; inhibition, % at 9.99 µM; 0.096% of 360,000 active; in the data active = inhibition above about 40%
GDH-TPI inh = inhibits GDH-TPI coupling enzymes, artifact for Mtb FBA screen | GDH-TPI coupled enzyme counterscreen, NADH absorbance | inhibition, % at 4.8 µM | 1.2% of 360,000 active | AID 588335; in the data active = inhibition above about 30%
A number is an active result; ! = not confirmed by another sample.

How did Cc1c(CC(=O)NC(C)C)c(=O)oc2cc3c(cc12)CCC(C)(C)O3 do in these assays?
Rv3671c protease: inactive; FBA Mtb inh: active; FadD28 binding: inactive; BioA inh: inactive; GDH-TPI inh: inactive

What do the screens show for `C=CCn1c(O)c(N=NC(=O)OC(C)(C)C)c2ccccc21`?
Rv3671c protease: inactive; FBA Mtb inh: inactive; FadD28 binding: inactive; BioA inh: inactive; GDH-TPI inh: inactive

Results for CN(C)S(=O)(=O)c1ccc2nc(NC(=O)c3cccnc3)sc2c1 ?
Rv3671c protease: inactive; FBA Mtb inh: inactive; FadD28 binding: inactive; BioA inh: inactive; GDH-TPI inh: 36.1

How did C[C@@H]1CN([C@@H](C)CO)C(=O)c2cc(NC(=O)Nc3ccc(C(F)(F)F)cc3)ccc2O[C@@H](C)CCCCO[C@H]1CN(C)Cc1ccccc1 do in these assays?
BioA inh: inactive

How did NC(N)=NC(=O)c1nc(Cl)c(N)nc1N do in these assays?
Rv3671c protease: inactive; FBA Mtb inh: 33!; FadD28 binding: inactive; BioA inh: inactive; GDH-TPI inh: 39!

Results for C[C@@H]1CN([C@@H](C)CO)S(=O)(=O)c2ccc(C#CCN(C)C)cc2O[C@@H]1CN(C)C(=O)C1CC1 ?
BioA inh: inactive

How did O=C(Cc1ccccn1)NCC[C@H]1CC[C@H](NS(=O)(=O)c2ccccc2)[C@H](CO)O1 do in these assays?
BioA inh: inactive

How did O=C(CSc1ccc([N+](=O)[O-])cn1)Nc1nccs1 do in these assays?
Rv3671c protease: inactive; FBA Mtb inh: inactive; FadD28 binding: inactive; BioA inh: inactive; GDH-TPI inh: 34

What do the screens show for `Cc1c(CC(=O)N[C@@H](C)C(=O)O)c(=O)oc2cc3c(cc12)CCC(C)(C)O3`?
Rv3671c protease: inactive; FBA Mtb inh: active; FadD28 binding: inactive; BioA inh: inactive; GDH-TPI inh: inactive

Results for C[C@H]1CN([C@@H](C)CO)S(=O)(=O)c2ccc(C#CC3CC3)cc2O[C@H]1CN(C)C(=O)C1CCCCC1 ?
BioA inh: inactive

What do the screens show for `Cc1noc(C)c1S(=O)(=O)Nc1ccc2c(c1)C(=O)N([C@H](C)CO)C[C@@H](C)[C@@H](CN(C)C(=O)NC(C)C)OCCCC[C@@H](C)O2`?
BioA inh: inactive

What do the screens show for `COc1ccc2cc3cc(C(=O)N4CCCCCC4)oc3nc2c1`?
Rv3671c protease: inactive; FBA Mtb inh: 86; FadD28 binding: inactive; BioA inh: inactive; GDH-TPI inh: 39

Results for O=C(/C=C/c1ccco1)Nc1ccccn1 ?
Rv3671c protease: inactive; FBA Mtb inh: inactive; FadD28 binding: inactive; BioA inh: inactive; GDH-TPI inh: 73

What do the screens show for `C[C@H]1CCCCO[C@H](CN(C)Cc2ccc3c(c2)OCO3)[C@@H](C)CN([C@@H](C)CO)C(=O)c2cc(NC(=O)c3ccncc3)ccc2O1`?
BioA inh: inactive

Results for COc1ccccc1CNC(=O)C[C@@H]1C[C@@H]2c3cc(NC(=O)C4CCOCC4)ccc3O[C@@H]2[C@H](CO)O1 ?
BioA inh: inactive

Results for CS/C(=N\S(=O)(=O)c1ccc(N)cc1)NS(=O)(=O)c1cccs1 ?
Rv3671c protease: inactive; FBA Mtb inh: inactive; FadD28 binding: 30; BioA inh: inactive; GDH-TPI inh: inactive

What do the screens show for `COCCN1C=C2C(=O)C(C)(OC(=O)CCC(=O)OC)C(=O)C(Br)=C2C=C1c1ccc(OC)cc1` (stereo unspecified)?
Rv3671c protease: inactive; FBA Mtb inh: inactive; FadD28 binding: inactive; BioA inh: inactive; GDH-TPI inh: inactive

What do the screens show for `CCn1cc(C(=O)NCc2cccc(F)c2)c(=O)c2cc(F)c(N3CCN(C(=O)c4ccco4)CC3)cc21`?
Rv3671c protease: inactive; FBA Mtb inh: 38.2; FadD28 binding: inactive; BioA inh: inactive; GDH-TPI inh: inactive

How did C=CCc1c(C)nc(C)nc1N/N=C/c1ccc(F)cc1 do in these assays?
Rv3671c protease: inactive; FBA Mtb inh: inactive; FadD28 binding: inactive; BioA inh: inactive; GDH-TPI inh: 32.5

What do the screens show for `CCCCCCSc1ccc(-c2nc3ccc(C)cn3c2NCc2ccccc2)cc1`?
Rv3671c protease: inactive; FBA Mtb inh: inactive; FadD28 binding: inactive; BioA inh: inactive; GDH-TPI inh: inactive

What do the screens show for `Cc1cc(OCC(=O)N2CCN(c3ccccc3)CC2)c2c(C)cc(=O)oc2c1`?
Rv3671c protease: inactive; FBA Mtb inh: inactive; FadD28 binding: inactive; BioA inh: inactive; GDH-TPI inh: inactive

How did O=C(O)c1ccc(N/N=C/c2cc3ccccc3nc2Cl)cc1 do in these assays?
Rv3671c protease: inactive; FBA Mtb inh: inactive; FadD28 binding: inconclusive; GDH-TPI inh: 37

How did CCN(C(=O)Cn1c(=O)n2nc(CCn3nc(C)cc3C)nc2c2ccccc21)c1cccc(C)c1 do in these assays?
Rv3671c protease: inactive; FBA Mtb inh: inactive; FadD28 binding: inactive; GDH-TPI inh: inactive

What do the screens show for `O=S(=O)(NCC[C@@H]1CC[C@H](NS(=O)(=O)c2ccccc2Cl)[C@H](CO)O1)c1ccc(F)cc1`?
BioA inh: inactive

Results for O=c1c2[nH]c3ccc(F)cc3c2ncn1CC1CCCO1 (stereo unspecified) ?
Rv3671c protease: inactive; FBA Mtb inh: inactive; FadD28 binding: inactive; BioA inh: inactive; GDH-TPI inh: inactive

Results for CCOC(=O)C1CCN(C(=O)c2cc3cc4ccc(C)cc4nc3o2)CC1 ?
Rv3671c protease: inactive; FBA Mtb inh: inactive; FadD28 binding: inactive; BioA inh: inactive; GDH-TPI inh: 32

Results for CCCn1c(SCC(=O)Nc2nonc2C)nnc1-c1ccoc1C ?
Rv3671c protease: inactive; FBA Mtb inh: active; FadD28 binding: inactive; BioA inh: inactive; GDH-TPI inh: inactive

How did N#Cc1ccc(C(=O)N/N=C/c2cn(CC(=O)O)c3ccccc23)c(F)c1 do in these assays?
Rv3671c protease: inactive; FBA Mtb inh: inactive; FadD28 binding: inactive; GDH-TPI inh: 36

What do the screens show for `CNC[C@@H]1OCCCC[C@H](C)Oc2ccc(NC(=O)CCC(F)(F)F)cc2C(=O)N([C@@H](C)CO)C[C@H]1C`?
BioA inh: inactive

What do the screens show for `N#C/C(=C(\O)c1cc(Cl)sc1Cl)c1nc2ccccc2[nH]1`?
Rv3671c protease: inactive; FBA Mtb inh: inactive; FadD28 binding: inactive; BioA inh: inactive; GDH-TPI inh: 39

How did CCCNC(=O)N(C)C[C@@H]1Oc2ncc(-c3ccc(C(=O)N(C)C)cc3)cc2C(=O)N([C@H](C)CO)C[C@@H]1C do in these assays?
BioA inh: inactive

How did C[C@H](CO)N1C[C@H](C)[C@@H](CN(C)Cc2ccncc2)Oc2ccc(NC(=O)Cc3cn(C)c4ccccc34)cc2CC1=O do in these assays?
BioA inh: inactive

Results for Cc1cccc(N=c2oc3cc(O)ccc3cc2C(N)=O)c1 ?
Rv3671c protease: inactive; FBA Mtb inh: active; FadD28 binding: inactive; BioA inh: inactive; GDH-TPI inh: inactive

What do the screens show for `Cc1ccc(O)c(C=Nc2cc(C)ccc2O)c1`?
Rv3671c protease: inactive; FBA Mtb inh: inactive; FadD28 binding: inactive; BioA inh: inactive; GDH-TPI inh: inactive

How did CNC[C@@H]1OCCCC[C@@H](C)Oc2ccc(NC(=O)Nc3ccc(C(F)(F)F)cc3)cc2C(=O)N([C@H](C)CO)C[C@H]1C do in these assays?
BioA inh: inactive

What do the screens show for `CC(=O)c1c(C)n(CCc2ccc(Cl)cc2)c2ccc(O)cc12`?
Rv3671c protease: inactive; FBA Mtb inh: inactive; FadD28 binding: inactive; BioA inh: inactive; GDH-TPI inh: 52.3
